In PubChem BioAssay (NCI):
About 83,000 compounds went through this panel and 20% of them were active in at least one assay; those are over-represented in the sample as a whole.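 Plates (96-well) were seeded with cells, treated with compound at one concentration, and incubated for 48 hours before percent growth was determined.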 A number with no mark means an inactive call. Active and inactive are the calls of the source. How the source made its calls: active means growth percent below 10; inactive means the rest.

Tests used:
Assay in all cases: NCI-60 one-dose screen, 48 h (100 = growth as untreated, 0 = no growth, -100 = all killed)
Conditions in all cases: 10 µM unless noted
NCI-H23 lung = tested on: NCI-H23 lung
NCI-H226 lung = tested on: NCI-H226 lung
NCI-H322M lung = tested on: NCI-H322M lung
HOP-62 NSCLC = tested on: HOP-62 NSCLC
NCI-H460 lung = tested on: NCI-H460 lung
HOP-92 NSCLC = tested on: HOP-92 NSCLC
NCI-H522 lung = tested on: NCI-H522 lung
A549/ATCC NSCLC = tested on: A549/ATCC NSCLC
786-0 renal = tested on: 786-0 renal
COLO 205 colon = tested on: COLO 205 colon

SMILES | growth (NCI-H23 lung) | growth (NCI-H226 lung) | growth (NCI-H322M lung) | growth (HOP-62 NSCLC) | growth (NCI-H460 lung) | growth (HOP-92 NSCLC) | growth (NCI-H522 lung) | growth (A549/ATCC NSCLC) | growth (786-0 renal) | growth (COLO 205 colon)
COc1cc(C(=O)CCCl)ccc1O | 91.8% | 88.9% | 106% | 112% | 106% | 95.6% | -24.2% (active) | 102% | 106% | 109%
O=P([O-])(O)OP(=O)([O-])O.[NH-][C@H]1CCCC[C@@H]1[NH-].[OH-].[OH-].[Pt+4] | 102% | 108% | 115% | 111% | 106% | 114% | 93.4% | 92.1% | 107% | 110%
CN1CCN(CCCOc2ccc3nc(Nc4ccc(C(F)(F)F)c(Cl)c4)ccc3c2)CC1 | 38.1% | 54.1% | -5.95% (active) | -21.7% (active) | -40% (active) | 7.32% (active) | -37.8% (active) | 3.9% (active) | -60.9% (active) | -77.9% (active)
Cc1ccc2c(c1)C(C)Cc1c(N(C)C)ncnc1N2C (stereo not given) | 50.5% | 81.8% | 81.2% | 36.4% | 15.5% | 52.4% | 4.76% (active) | 49.3% | 34.8% | 32.4%
CC1=C(C#N)C(C)(C)C(C#N)=C(C)N1 | 102% | 105% | 109% | 109% | 106% | 95.6% | 104% | 101% | 105% | 115%
c1ccc2c(c1)Oc1ccccc1C2C1c2ccccc2Oc2ccccc21 | 90.6% | 103% | 94.1% | 89.6% | 95.9% | 94.8% | 87.6% | 88.3% | 94.1% | 99.5%
CC(C)(C)c1cc(-c2nc3ccc(N4CCN(CCO)CC4)cc3[nH]2)cc(C(C)(C)C)c1O | 96.3% | 99% | 82.3% | 72.6% | 4.48% (active) | 45.2% | 74% | 43.1% | 52% | -57.2% (active)
COc1cc2nc(N3CCC[C@@H](NC4=CC(=O)c5ccccc5C4=O)C3)nc(N)c2cc1OC | 87.2% | 113% | -65.3% (active) | 94.5% | -72.9% (active) | 84.8% | 94.3% | -74.6% (active) | 94.7% | -71.8% (active)
Nc1nc(Cl)c2c(ncn2Cc2ccc(CCl)cc2)n1 | 94% | 94.5% | 94.9% | 120% | 93.8% | 54.9% | 76.1% | 83.4% | 103% | 106%
CCN(CC)P(=O)(N(CC)CC)N(CCCSC/C=C(\C)CC/C=C(\C)CCC=C(C)C)CCCN1CCN(C)CC1 | 110% | 96.9% | 108% | 106% | 101% | 82.4% | 91.6% | 87.6% | 101% | 105%
CSc1ccccc1C#C/C=C\C#Cc1ccccc1N1CCCCC1=O | 103% | 91.2% | 110% | 88.2% | 93.3% | 63.8% | 99.7% | 48.6% | 106% | 108%
CC(=O)/C=C/c1cc2cc(Cl)ccc2[nH]c1=O | 87.5% | 85.1% | 90.5% | 68% | 78.5% | 94.5% | 75.2% | 85.2% | 74.5% | 98.8%
COc1ccc(S(=O)(=O)NCCNc2nccc(-c3c(-c4ccccc4)nc4sccn34)n2)cc1 | 37% | 13.2% | 45.9% | 64.4% | 23.6% | 48.9% | 41% | 18.4% | 32% | 1.41% (active)
COc1ccc(OC)c(C(=O)c2oc3ccc(Br)cc3c2N)c1 | 24.7% | 55.9% | 20.9% | 33.6% | 8.36% (active) | 4.96% (active) | -2.14% (active) | 12.2% | 38% | -16.1% (active)
COc1cc(NCCN=C(N)NC(N)=NC(C)C)c2ncccc2c1 | 44.7% | 94.7% | 47.4% | 94.8% | 82.1% | 33.2% | -3.01% (active) | 91.4% | 105% | 20.4%
COc1cc2c(cc1OC)C1(C)N(CC2)C(=O)OC1(C)C (stereo not given) | 110% | 92.8% | 101% | 111% | 101% | 101% | 100% | 102% | 102% | 120%
CCCCCC/C=C\CCCCCCCCOc1ccc(CCOP(=O)(O)OCC[N+](C)(C)C)cc1 | 98.8% | 102% | 105% | 72.8% | 26.9% | 60.7% | 59% | 79% | 89.6% | 86.4%
O=C1Nc2cc(Cl)ccc2/C1=C/c1ccc(N2CCOCC2)s1 | 109% | 92.9% | 101% | 99.4% | 112% | 89.4% | 101% | 103% | 88.5% | 95.1%
COc1ccc(Cn2c(SC)nc(=O)n(Cc3ccc(Cl)cc3)c2=O)cc1 | 93.7% | 106% | 90.2% | 94.6% | 103% | 90% | 93.9% | 87.9% | 98.7% | 98.8%
C=C1C(=O)O[C@H]2[C@H]1CC/C(Cn1cc(-c3ccc(N)cc3)nn1)=C\CC[C@@]1(C)O[C@@H]21 | 22.3% | -14.3% (active) | 78.9% | 51.4% | 74% | -44.3% (active) | -73.2% (active) | 48.6% | -61.3% (active) | -63.5% (active)
Cc1ccccc1C(=O)c1ccccc1C(=O)O | 100% | 110% | 108% | 106% | 111% | 105% | 102% | 103% | 97.9% | 115%
Nc1c(C(=O)Nc2ccccc2)sc2nc3c(cc12)CN(Cc1ccccc1)CC3 | 79.1% | 45.2% | 50% | 52.1% | 32.8% | 20.2% | 80.2% | 54.2% | 28.8% | 97.8%
CC(C)C[C@H](NC(=O)[C@@H](Cc1ccccc1)n1ccc(Nc2ccccc2)cc1=O)B(O)O | 6.41% (active) | -72% (active) | 43.5% | -21.6% (active) | 8.89% (active) | -31.4% (active) | -53.7% (active) | 17% | 17.2% | 13.8%
NC(=S)NN=C1CCCCC1 | 89.5% | 87.5% | 99.3% | 91.9% | 97.8% | 92.1% | 70.3% | 84.7% | 106% | 93.2%
COc1ccc(/C=C2\C(=O)N(C(=O)c3csc(NC(C)=O)n3)N=C2C)cc1 | 102% | 104% | 96.7% | 100% | 105% | 99.8% | 85.2% | 97.3% | 100% | 99.3%
